# Target: Fibroblast growth factor 2 (Homo sapiens) (UniProt P09038)
# Experiment: basic fibroblast growth factor binding to printed compounds – biochemical, small-molecule microarray, 635/667 nm fluorescence, primary screen (AID 1133)
# Conditions: FGF2, fluorescence 635/667, higher = more signal
# Fibroblast growth factor 2 (Homo sapiens), sequence (P09038 whole entry, looked up): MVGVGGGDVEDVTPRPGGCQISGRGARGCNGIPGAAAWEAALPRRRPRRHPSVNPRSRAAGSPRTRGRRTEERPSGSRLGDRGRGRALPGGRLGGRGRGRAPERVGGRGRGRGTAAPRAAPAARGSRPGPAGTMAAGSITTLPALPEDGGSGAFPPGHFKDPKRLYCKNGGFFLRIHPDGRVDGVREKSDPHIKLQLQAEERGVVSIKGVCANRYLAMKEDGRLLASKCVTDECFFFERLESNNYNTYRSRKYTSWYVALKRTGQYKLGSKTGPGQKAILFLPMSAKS
row,Structure (SMILES),composite z-score
1,CCOC(=O)CCN1C(=O)[C@H]2[C@H]3[C@H](O)[C@H](O)CC(=NOC[C@@H](O)COCc4ccco4)[C@@H]3CC[C@H]2C1=O,0.225
2,COc1ccc([Si](C)(C)[C@H]2[C@H](CC(=O)N3CCC[C@H]3CO)O[C@@]3(C(=O)N(Cc4cccc(N5C(=O)COc6ccccc65)c4)c4ccccc43)[C@@H]2C)cc1,1.68
3,CC(=O)OC[C@H]1O[C@H](CCON=C(C)CCC(=O)OC[C@H]2O[C@H](C#Cc3ccccc3)C=C[C@@H]2Oc2ccc(C)cc2)C=C[C@@H]1OC(C)=O,0.592
4,CCOC(=O)[C@H](CC(C)C)NC(=O)CCC1CC(OC(=O)NCc2cccc3ccccc23)CC2(CCCC(COC(=O)NCCN3CCOCC3)O2)O1 (some centres undefined),0.685
5,CN1C(=O)C2C=CC(C(O)C(c3ccccc3)c3ccccc3)N(NC(=O)OC(C)(C)C)C2C1=O (centres undefined),0.0319
6,Cc1cc2c(c(=O)o1)[C@H](O)[C@H]1O[C@H]1C2=O,0.126
7,O=C(NN=C1C[C@@H](O)[C@@H](O)[C@@H]2[C@@H]3C(=O)N(c4cccc(Oc5ccccc5)c4)C(=O)[C@@H]3CC[C@@H]12)OCc1ccccc1,-0.0953
8,COC(=O)C1=CCC(c2cccc(Cl)c2)O1 (centres undefined),-0.473
9,NC(=O)NCC#Cc1ccc2c(c1)[C@]1(C(=O)N2)[C@H](c2ccc(O)cc2)N2[C@H](c3ccccc3)[C@H](c3ccccc3)OC(=O)[C@H]2[C@@H]1C(=O)N1CCCCCCC1,0.25
10,CC(C)[C@@H](OCc1ccccc1)[C@H](C)C=NOC[C@@H](C)[C@H](OCc1ccccc1)C(C)C,0.139
11,COc1ccc(O[C@H]2C=C[C@@H](c3ccccc3)O[C@@H]2COC(=O)N2CCCCC2)cc1,0.571
12,CO[C@@H]1COC(=O)CC=C[C@@H](C)[C@H](OC)COC(=O)[C@H](COCc2ccccc2)NC(=O)CC=C[C@H]1C,0.513
13,CO[C@@H]1COC(=O)[C@@H]2CCCN2C(=O)[C@@H](C)COC(=O)[C@H](COCc2ccccc2)NC(=O)CC=C[C@H]1C,0.27
14,CC(=O)OC[C@H]1O[C@H](CCON=C(C)CCN2CCc3nc(-c4ccccc4)c(-c4ccccc4)cc3C2)C=C[C@@H]1OC(C)=O,-0.138
15,CCCC[C@@H](O)C1=C(C)C[C@H]2C(=O)N(Cc3ccccc3)C(=O)[C@H]2[C@H]1CO,0.828
16,O=C1[C@H]2[C@H]3[C@H](O)[C@H](O)CC(=NO[C@@H]4O[C@H](CO)[C@@H](O)[C@H](O)[C@H]4O)[C@H]3CC[C@H]2C(=O)N1C1CCCCC1,-0.0148
17,COC(=O)C1=C(C)[C@@H](O)[C@@H](C)[C@H](c2c(OC)c(OC)c(C)c(OC)c2OC)O1,0.236
18,COc1ccc(-c2ccc3c(n2)CCCN3CC(O)CN2CCCc3nc(C)c(C)cc32)cc1 (centres undefined),0.62
19,CC(C)(C)OC(=O)CC[C@]1(C(=O)NCc2ccccc2)N=C(c2ccc(OCCCO)cc2)O[C@H]1c1ccccc1,0.487
20,CC(=O)OC[C@H]1O[C@H](C#CCCCc2ccccc2)C=C[C@@H]1OC(C)=O,0.83
21,CS(=O)(=O)CCOC(=O)C1=CC(CCCO)=CC(c2cccs2)N(Cc2cccc(OC(F)(F)F)c2)C=C1C(=O)OCCS(C)(=O)=O (centres undefined),0.202
22,NCCCCCNC(=O)[C@@H]1C[C@@H]2C(=O)N3CCC[C@H]3C(=O)N2[C@@H]1c1cccc(OCCO)c1,0.878
23,CC(C)=C1C(=O)C(c2ccccc2)=C2CN3C(=O)N(CCc4ccccc4)C(=O)[C@]3(Cc3ccc(F)cc3)[C@H]21,-0.412
24,COc1ccc(COC(=O)NN=C2C[C@@H](O)[C@@H](O)[C@@H]3[C@@H]4C(=O)N(Cc5ccc6c(c5)OCO6)C(=O)[C@@H]4CC[C@@H]23)cc1,-0.922
25,CCOC(=O)C[C@H]1[C@H](OC(=O)c2ccc(C(=O)c3ccccc3)cc2)[C@@H](NC(=O)c2ccc(-c3ccccc3)cc2)c2cc(OCCCO)ccc2N1C(=O)c1ccc2ccccc2n1,0.688
26,C[C@@H]1CC[C@H]2C(=O)O[C@H](COc3ccc(C(C)(C)C)cc3)CN2[C@H]1c1ccc(Br)cc1,0.0203
27,CC(C)CON=C1C[C@@H](O)[C@@H](O)[C@@H]2[C@@H]3C(=O)N([C@@H](C)c4ccccc4)C(=O)[C@@H]3CC[C@H]12,1.18
28,O=C1CCCC=C1C(O)CCOCc1ccccc1 (centres undefined),0.102
29,CCc1cccc(NC(=O)O[C@H]2[C@H](OC(=O)Nc3ccc4c(c3)OCO4)[C@@H](OC(=O)Nc3ccc4c(c3)OCO4)[C@@H](OC)O[C@@H]2CO)c1,0.528

# — PubChem BioAssay
